Most compounds without a hit are left out; they make up all but 10% or so of the library.
CCT modulator = modulators of cytosolic chaperonin (CCT/TRiC) activity. purified chaperonin ATPase assay, HTRF ADP detection, 30 min. activity change, % (concentration not given with the values), hits read low. 0.3% of 360,000 active. AID 651819; in the data active = activity change below about -30%
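First, chaperonin was dispensed at 40 nM or 20 nM final depending on batch activity. Next, compounds were pinned at 76 uM and ATP added at 10 uM. After 30 min at 37 °C, ADP detection reagents ran 30 min at ambient temperature.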
VDR inhibitor = vitamin D3 receptor (human) inhibition; P11473; VDR-SRC2-3 peptide fluorescence polarization, 2 h; Potency, µM, without a hit: max response, negative = inhibition, actives largely listed as inhibitors; 0.93% of 400,000 active; AID 504847; note: potency is the fitted concentration of half-maximal effect
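Signal is fluorescence polarization, reporting how far test compounds block the interaction of VDR with the SRC2-3 coregulator peptide after a 2 h room-temperature incubation.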
MmCpn inh = blocks the Methanococcus maripaludis chaperonin Mm-Cpn. purified Mm-Cpn ATPase, ADP Transcreener TR-FRET. Potency, µM (titrated, usually from 76.9 µM), without a hit: top-dose activity, negative = inhibition, hits mostly inhibitors. 0.031% of 330,000 active. AID 504842; note: potency is the fitted concentration of half-maximal effect; nearly all actives have a fitted effect of over 80% in size
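ATP (10 uM final) was added to archaeal chaperonin (25 nM final) after 10 min exposure to test compound at 37°C; after 30 min further incubation, ADP was detected by competitive TR-FRET.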
PLK1 PBD block = blocks phosphopeptide binding to human PLK1 polo-box domain. P53350. Plk1 PBD binding of FITC phosphopeptide, fluorescence polarization. Potency, µM, without a hit: max response, negative = inhibition, actives largely listed as inhibitors. 2.8% of 360,000 active. AID 720504; note: potency is the fitted concentration of half-maximal effect; series mostly up to about 57 µM; nearly all actives have a fitted effect of over 65% in size
Target sequence (P53350 whole entry, looked up, the tested form may be a part): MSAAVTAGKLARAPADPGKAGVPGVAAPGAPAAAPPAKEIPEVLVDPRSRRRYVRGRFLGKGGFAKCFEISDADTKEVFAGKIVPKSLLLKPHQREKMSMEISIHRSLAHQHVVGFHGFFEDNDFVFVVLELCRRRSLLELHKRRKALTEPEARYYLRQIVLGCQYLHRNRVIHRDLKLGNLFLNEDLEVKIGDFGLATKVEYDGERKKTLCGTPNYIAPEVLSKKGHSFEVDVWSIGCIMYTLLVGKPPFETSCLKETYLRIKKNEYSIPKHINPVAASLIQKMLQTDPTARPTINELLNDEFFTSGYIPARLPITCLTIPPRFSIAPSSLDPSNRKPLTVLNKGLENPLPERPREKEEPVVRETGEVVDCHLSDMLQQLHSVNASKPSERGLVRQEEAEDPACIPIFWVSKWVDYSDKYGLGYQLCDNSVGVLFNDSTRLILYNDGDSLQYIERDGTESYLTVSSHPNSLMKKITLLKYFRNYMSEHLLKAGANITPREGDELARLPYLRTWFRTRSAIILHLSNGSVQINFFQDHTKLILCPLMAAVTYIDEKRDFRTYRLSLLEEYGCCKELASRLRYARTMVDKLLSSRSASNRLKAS
Sfp PPTase inh = blocks B. subtilis Sfp PPTase activity; AID 1490; Potency, µM, for the others: largest response in the series, negative = inhibition, usual class: inhibitors; 3.5% of 310,000 active; Q9F4F7; Biochemical Sfp PPTase activity, qHTS;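 note: the enzyme is Sfp with the accession as filed and its product quenches rhodamine fluorescence; potency is the fitted concentration of half-maximal effect; 0% = enzyme reaction without inhibitor and -100% = no enzyme wells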
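Step 1, compound plus 15 nM Sfp-PPTase, 15 min, room temperature. Step 2, add rhodamine-CoA (5 uM) and BHQ-2-YbbR (12.5 uM). Step 3, read 525/598 nm fluorescence at 0 and 30 min.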
G9a inh = blocks human histone lysine methyltransferase G9a; Q96KQ7; G9a H3K9 monomethylation, AlphaScreen, 2 h; Potency, µM (top dose mostly 102 µM), inactives show top-dose activity, negative = inhibition, usual class: inhibitors; 8.8% of 350,000 active; AID 504332; note: potency is the fitted concentration of half-maximal effect; nearly all actives have a fitted effect of over 75% in size
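Quantitative HTS format: methyltransferase activity on a biotin-tagged H3K9 peptide is measured by AlphaScreen, using a rabbit anti-monomethyl-H3K9 antibody with streptavidin donor and anti-IgG acceptor beads. Final levels are 20 nM enzyme, 500 nM peptide, 20 uM SAM; 2 h RT.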
TbPYK confirm = Trypanosoma brucei pyruvate kinase inhibition, cherry-pick confirmation; shares compounds with PLK1 PBD block; recombinant TbPYK, Kinase-Glo ATP luminescence; Potency, µM (doses to about 76.9 µM), without a hit: top-dose activity change, negative = inhibition, actives largely listed as inhibitors; 67% of 890 active; AID 720569; note: potency is the fitted concentration of half-maximal effect; nearly all actives have a fitted effect of over 70% in size
TbPYK ADP-Glo = orthogonal confirmation of Trypanosoma brucei pyruvate kinase inhibitors; 62% of 890 active; recombinant TbPYK, ADP-Glo luminescence, 60 min; shares compounds with PLK1 PBD block; Potency, µM (titrated, usually from 76.9 µM), without a hit: at the top dose activity change, negative = inhibition, most hits filed as inhibitors; AID 720584; note: potency is the fitted concentration of half-maximal effect; nearly all actives have a fitted effect of over 75% in size
The depositor's hits bear a star; ? = inconclusive; . = no result given; [ ] = remark or other dose. Unless noted, calls come from the whole dose curve; as a rule, active = well fitted curve in the direction sought with a large enough effect; inconclusive = small, poorly fitted or top-dose-only effect, or another doubt; inactive = no such curve, though single readings can be large; an effect the other way counts as inactive or inconclusive. Unless noted, % is set by controls: 0 for no effect and ±100 for the full control effect.

SMILES | CCT modulator | VDR inhibitor | MmCpn inh | PLK1 PBD block | Sfp PPTase inh | G9a inh | TbPYK confirm | TbPYK ADP-Glo
COc1ccc(O[C@H]2C=C[C@@H](c3ccccc3)O[C@@H]2CO/N=C(\C)CCN2CCCc3nc(C)c(C)cc32)cc1 | . | . | . | . | -15% | . | . | .
COc1ccc(S(=O)NC2CCCCC2)c(OC)c1C (stereo not given) | 0 | 1% | 1% | -19% | 50µM* | 32µM* | 22µM* | 20µM*
CSc1nc(N)c2ncn([C@H]3O[C@H](COP(=O)(O)OP(=O)(O)OP(=O)(O)O)[C@@H](O)[C@@H]3O)c2n1 | . | 1% | . | . | -7% | . | . | .
Cc1ccc(OCCn2c(-c3ccc(Cl)cc3)nc3ccccc3c2=O)c(C)c1 | . | -13% | . | . | . | ? | . | .
Cc1csc(NC(=O)c2ccco2)n1 | -14 | 2% | 0% | -5% | 16% | 16%[59 µM] | . | .
CC(/C=N/NC(=O)c1ccncc1)=C\c1ccc(C(C)C)cc1 | -2 | -5% | -2% | -6% | 10% | -14% | . | .
c1ccc(C[n+]2csc3ccccc32)cc1 | -1 | 40µM* | 0% | 3.8µM* | 18µM* | ? | ? | 14µM*
COc1ccc(NC(=O)CN(c2ccccc2OC)S(C)(=O)=O)c(OC)c1 | . | -16% | . | . | . | -1%[59 µM] | . | .
O=[N+]([O-])c1cc(-c2ccc(C(=S)N3CCOCC3)o2)ccc1Cl | 0 | 10µM* | -4% | 2.7µM* | -95% | 1.8µM* | 16µM* | 16µM*
COC(=O)c1ccc(CCc2cc(O)c(Br)cc2O)cc1 | 1 | -6% | . | ? | . | . | 32µM* | 35µM*
CC(C)n1c(=O)[nH][nH]c1=S | 0 | 50µM* | 1% | 11µM* | 8.9µM* | 0.89µM* | 1µM* | 2.5µM*
O=C(Nc1ccccc1N1CCCC1)c1ccc([N+](=O)[O-])o1 | -1 | 32% | 2% | -8% | -18% | 3%[12.7 µM] | . | .
Cc1ccc2cc(CN(CC(C)C)C(=O)C3CCCO3)c(=O)[nH]c2c1 (stereo not given) | -4 | 3% | 1% | -8% | -2% | ? | -20% | -28%
Cc1cccc(C)c1NC(=O)Cc1cccs1 | 0 | -9% | 1% | -9% | 13% | 11% | . | .
CCCCNc1nc(C)nc2c1nc(-c1ccccc1)n2CCN1CCCC1 | . | . | . | . | 20% | . | . | .
Cc1ccc(S(=O)(=O)N(C(=O)c2ccco2)c2cc3sc(=O)oc3c3ccccc23)cc1 | 4 | 20µM* | 0% | -7% | 8.9µM* | 1.8µM* | -29% | ?
Cc1ccc(-c2cc(C(=O)N3CC(C)CC(C)C3)c3ccccc3n2)o1 (stereo not given) | -1 | ? | 1% | 24µM* | 22µM* | 8.9µM* | 25µM* | 35µM*
O=C(CN1C(=O)COc2ccccc21)NCCCN1CCOCC1 | 0 | 1% | -1% | -12% | 5% | 7%[59 µM] | . | .
Cc1ccc(S(=O)(=O)N(C)C[C@H]2OCCCC[C@@H](C)Oc3ccc(N(C)C)cc3C(=O)N([C@H](C)CO)C[C@@H]2C)cc1 | 1 | . | . | -9% | . | . | 7.1µM* | 7.9µM*
Cc1ccc(NC(=O)CSc2nc3c(oc4ccccc43)c(=O)n2Cc2ccco2)cc1 | . | -7% | . | . | . | 3%[59 µM] | . | .
COC(=O)COc1ccc(C2Nc3c(Cl)ccc(C(=O)O)c3C3C=CCC32)cc1 (stereo not given) | -1 | ? | -1% | 21µM* | 10µM* | 13µM* | ? | ?
CCCn1c(SCC(=O)N2CCCC2)nc2c1c(=O)n(C)c(=O)n2C | 2 | -7% | 4% | -1% | 10% | 25% | . | .
Nc1ccc(NC(=O)c2ccccc2)c2c1C(=O)c1ccccc1C2=O | -3 | 23% | 1% | -5% | -8% | ? | . | .
O=C(O)CC(C(=O)O)N1C(=O)/C(=C/C=C/c2ccco2)SC1=S (stereo not given) | -2 | 67% | -5% | 2.4µM* | 22µM* | -186%[59 µM] | ? | ?
Nc1sc2c(c1C(=O)NC1CCS(=O)(=O)C1)CCCC2 (stereo not given) | -1 | ? | -2% | 27µM* | 20µM* | 7.9µM* | 14µM* | 16µM*
SMILES | CCT modulator | VDR inhibitor | MmCpn inh | PLK1 PBD block | Sfp PPTase inh | G9a inh | TbPYK confirm | TbPYK ADP-Glo
O=C(Nc1ccc2nc(SCC(=O)N3CCc4ccccc43)sc2c1)c1ccccc1 | . | 6% | . | . | . | -45%[59 µM] | . | .
O=C1N(Cc2ccccc2)CC2(Br)COCOC12O (stereo not given) | 0 | ? | . | 2.7µM* | . | . | 1.1µM* | 3.5µM*
O=C(O)CN1C(=O)SC(Nc2ccc(C(=O)O)cc2)C1=O (stereo not given) | -1 | 12% | -1% | -6% | -27% | ? | . | .
O=C(c1ccc2ncsc2c1)N1CCN(c2ccc(O)cc2)CC1 | -9 | 4% | 1% | -19% | -95% | . | 11µM* | ?
CCN1CCN(c2ccc(S(=O)(=O)N3CCOCC3)cc2NC(=O)c2ccc(C)cc2C)CC1 | 0 | 3% | -2% | -1% | . | ? | . | .
CCOC(=O)C1=C(C)N=C2SCCC(=O)N2C1c1ccc(OCc2ccccc2)c(OC)c1 (stereo not given) | . | -9% | . | . | . | -2%[59 µM] | . | .
Oc1ccc(N2CCN(C(c3cccs3)c3nnnn3CCc3ccccc3)CC2)cc1 (stereo not given) | 0 | 1% | 0% | -5% | 50µM* | ? | 4.5µM* | 22µM*
C#C[C@]1(O)CC[C@@H]2[C@H]3CCc4cc(OC)ccc4[C@@H]3CC[C@@]21C | . | -6% | . | . | 12% | 23%[21.5 µM] | . | .
CCOC(=O)/C(C#N)=C/c1c(N2CCN(c3ccccc3)CC2)nc2ccccn2c1=O | 0 | -2% | 0% | 1% | 0% | -17%[2.33 µM] | . | .
CN(C)c1ccc(/C=C/c2ccc3ccccc3[n+]2C)cc1 | -3 | 20% | -18% | 11% | -22% | 7.9µM* | ? | 2%
CSC1CCCCC1(O)CSc1nc2c(cc1C#N)CCCC2 (stereo not given) | -1 | -15% | 1% | 27µM* | 50µM* | 2.5µM* | 7.9µM* | 8.9µM*
O=C(NCc1ccccc1)c1ccc2nc(-c3ccco3)c(-c3ccco3)nc2c1 | 0 | 40µM* | -3% | 7.5µM* | 7.1µM* | 1.8µM* | 18µM* | 18µM*
O=C1c2sc3nc4ccccc4n3c2C(=O)N1c1ccccc1Cl | 1 | -4% | -2% | 12µM* | 40µM* | 1.4µM* | 6.3µM* | 16µM*
Cc1cc2c(cc1S(=O)(=O)C(C)CC(=O)NC1CCC(C)CC1)OCC(=O)N2 (stereo not given) | . | 0% | . | . | . | -27%[59 µM] | . | .
O=C(Nc1ccccc1)c1ccc2nc(-c3ccco3)c(-c3ccco3)nc2c1 | 2 | ? | -7% | 27µM* | 20µM* | ? | ? | ?

High-throughput results from PubChem.
